# In PubChem BioAssay AID1159580 (chemical genetic matrix, 2015):
# Screen size: about 5,500 compounds; about 2,000 (36%) were called active. Another 18% or so got no clear call; they are omitted. The list shows a part of the results. Values without a mark were called inactive. No stated cut-off is given here; in the data, active means normalized growth mostly below about 0.91 (no sharp cut-off); inconclusive means no clear call, values can overlap the other calls; inactive means mostly above about 0.92.
# Experiment: chemical genetic growth profiling, strain panel (AID 1159580);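 further: tested at 20 µM; growth read once vehicle control cultures reached saturation at 30 °C; 1 = growth at the plate median or of vehicle wells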
# Conditions: S. cerevisiae deletion strains, growth OD
smiles,measurement,setting,value
C=Cc1c(SC)sc(C(=O)O)c1C,normalized growth,"locus YAL013W, strain DEP1, stronger effect = lower value",0.869 (active)
same,normalized growth,"locus YBR229C, strain ROT2, stronger effect = lower value",0.766 (active)
same,normalized growth,"locus YCL061C, strain MRC1, stronger effect = lower value",0.746 (active)
same,normalized growth,"locus YDL101C, strain DUN1, stronger effect = lower value",0.705 (active)
same,normalized growth,"locus YDL134C, strain PPH21, stronger effect = lower value",1.01
same,normalized growth,"locus YDR150W, strain NUM1, stronger effect = lower value",0.869
same,normalized growth,"locus YEL061C, strain CIN8, stronger effect = lower value",0.999
same,normalized growth,"locus YGR078C, strain PAC10, stronger effect = lower value",0.794 (active)
same,normalized growth,"locus YHR030C, strain SLT2, stronger effect = lower value",1.05
same,normalized growth,"locus YHR087W, strain rtc3, stronger effect = lower value",0.761 (active)
same,normalized growth,"locus YJL187C, strain SWE1, stronger effect = lower value",1.05
same,normalized growth,"locus YJR043C, strain POL32, stronger effect = lower value",0.807 (active)
same,normalized growth,"locus YJR075W, strain HOC1, stronger effect = lower value",0.636 (active)
same,normalized growth,"locus YLR039C, strain RIC1, stronger effect = lower value",0.795
same,normalized growth,"locus YLR058C, strain SHM2 (second series), stronger effect = lower value",0.889 (active)
same,normalized growth,"locus YLR085C, strain ARP6, stronger effect = lower value",1.05
same,normalized growth,"locus YLR262C, strain YPT6, stronger effect = lower value",0.776 (active)
same,normalized growth,"locus YML094W, strain GIM5, stronger effect = lower value",1.01
same,normalized growth,"locus YMR219W, strain ESC1, stronger effect = lower value",0.804 (active)
same,normalized growth,"locus YMR263W, strain SAP30, stronger effect = lower value",0.869 (active)
same,normalized growth,"locus YNL128W, strain TEP1, stronger effect = lower value",1.04
same,normalized growth,"locus YNL153C, strain GIM3, stronger effect = lower value",0.771 (active)
same,normalized growth,"locus YNL298W, strain CLA4 (second series), stronger effect = lower value",1.02
same,normalized growth,"locus YNL322C, strain KRE1, stronger effect = lower value",0.865 (active)
same,normalized growth,"locus YNR030W, strain Alg12, stronger effect = lower value",0.979
same,normalized growth,"locus YOL006C, strain TOP1, stronger effect = lower value",1.07
same,normalized growth,"locus YPL241C, strain CIN2, stronger effect = lower value",0.966
same,normalized growth,"locus YPR135W, strain CTF4, stronger effect = lower value",1.1
